Measurements as given in paper PMC7862700, “An all-to-all approach to the identification of sequence-specific readers for epigenetic DNA modifications on cytosine”.

How the values were obtained:
Assay in all cases: DAPPL (digital affinity profiling via proximity ligation, sequencing); 10 mM Tris-HCl pH 7.5, 50 mM NaCl, 1 mM DTT, 4% glycerol, room temperature, 30 min; GST-TFs on glutathione beads, 16-mer random dsDNA library, 0.1% formaldehyde crosslink after washing; high values mean tight binding
FEV = target: T1, FEV (Homo sapiens, UniProt Q99581 1-238); settings: protein: recombinant; tags: N-terminal GST; dsDNA, one strand shown
T1 sequence: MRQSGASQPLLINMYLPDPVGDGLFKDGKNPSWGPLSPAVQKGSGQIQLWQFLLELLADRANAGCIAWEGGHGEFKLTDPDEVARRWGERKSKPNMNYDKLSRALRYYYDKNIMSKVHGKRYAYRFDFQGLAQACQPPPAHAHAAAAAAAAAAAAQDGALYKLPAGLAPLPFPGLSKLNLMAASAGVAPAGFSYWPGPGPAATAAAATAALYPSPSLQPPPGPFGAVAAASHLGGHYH
Method in brief: (§1)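 Human transcription factors carrying a GST fusion were produced in yeast, bound to glutathione beads, tagged with DNA barcodes and pooled together with a tag-only sample. Each pool was held with 200 nmole of a random double-stranded 16-mer DNA library in Tris/NaCl/DTT/glycerol buffer for 30 min at room temperature, then washed, crosslinked in 0.1% formaldehyde, proximity-ligated with BsaI/T4 ligase (1 h, 37 °C), PCR-amplified and sequenced on an Illumina NextSeq500. Binding signal is the read frequency of each hexamer for a given factor divided by its frequency in the tag-only sample.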

ETV5 = ETV5 (Homo sapiens, UniProt P41161 1-510); settings: protein: recombinant; tags: N-terminal GST; dsDNA, one strand shown
Chain of ETV5 (P41161 whole entry): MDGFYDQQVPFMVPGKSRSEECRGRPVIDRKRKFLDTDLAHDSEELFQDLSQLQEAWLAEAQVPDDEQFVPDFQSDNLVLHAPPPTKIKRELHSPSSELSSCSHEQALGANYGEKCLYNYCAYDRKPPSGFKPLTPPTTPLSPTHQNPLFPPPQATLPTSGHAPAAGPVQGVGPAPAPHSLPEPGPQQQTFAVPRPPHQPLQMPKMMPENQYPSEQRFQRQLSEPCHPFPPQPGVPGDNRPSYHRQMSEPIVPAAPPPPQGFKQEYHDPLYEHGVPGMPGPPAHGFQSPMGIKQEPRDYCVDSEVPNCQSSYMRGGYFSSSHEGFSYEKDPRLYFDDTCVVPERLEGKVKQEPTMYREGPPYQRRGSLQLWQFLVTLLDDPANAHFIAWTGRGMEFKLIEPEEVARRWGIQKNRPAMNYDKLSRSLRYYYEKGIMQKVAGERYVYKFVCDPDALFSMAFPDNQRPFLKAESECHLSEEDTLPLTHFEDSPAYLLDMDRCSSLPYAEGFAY
Method in brief: as §1

HSF1 = HSF1 (Homo sapiens, UniProt Q00613 1-529); settings: protein: recombinant; tags: N-terminal GST; chain copies: 3; dsDNA, one strand shown
Chain of HSF1 (Q00613 whole entry): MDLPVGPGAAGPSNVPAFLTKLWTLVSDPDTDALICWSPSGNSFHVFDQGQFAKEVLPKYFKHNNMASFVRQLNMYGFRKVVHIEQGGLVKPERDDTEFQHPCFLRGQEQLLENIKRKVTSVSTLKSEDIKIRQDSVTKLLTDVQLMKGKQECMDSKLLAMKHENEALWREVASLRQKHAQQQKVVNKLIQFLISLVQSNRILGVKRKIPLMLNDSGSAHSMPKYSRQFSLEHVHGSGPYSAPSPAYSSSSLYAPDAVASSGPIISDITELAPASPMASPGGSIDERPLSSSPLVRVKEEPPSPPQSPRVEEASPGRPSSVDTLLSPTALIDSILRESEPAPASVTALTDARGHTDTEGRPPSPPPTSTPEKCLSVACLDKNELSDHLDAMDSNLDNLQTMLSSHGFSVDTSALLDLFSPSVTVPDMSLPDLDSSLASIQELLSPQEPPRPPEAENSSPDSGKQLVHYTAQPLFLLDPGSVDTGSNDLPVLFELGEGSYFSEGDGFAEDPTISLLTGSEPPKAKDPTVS
Method in brief: as §1

SPIC = target: T2, SPIC (Homo sapiens, UniProt Q8N5J4 1-248); settings: protein: recombinant; tags: N-terminal GST; dsDNA, one strand shown
T2 sequence: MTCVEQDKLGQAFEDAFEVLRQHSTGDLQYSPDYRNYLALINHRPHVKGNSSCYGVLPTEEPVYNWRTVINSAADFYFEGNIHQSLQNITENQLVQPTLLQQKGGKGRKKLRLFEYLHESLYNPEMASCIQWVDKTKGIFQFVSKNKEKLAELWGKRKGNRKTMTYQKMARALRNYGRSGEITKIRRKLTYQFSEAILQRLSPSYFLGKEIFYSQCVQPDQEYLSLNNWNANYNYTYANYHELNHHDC
Method in brief: as §1

ELF4 = ELF4 (Homo sapiens, UniProt Q99607 1-663); settings: protein: recombinant; tags: N-terminal GST; dsDNA, one strand shown
Chain of ELF4 (Q99607 whole entry): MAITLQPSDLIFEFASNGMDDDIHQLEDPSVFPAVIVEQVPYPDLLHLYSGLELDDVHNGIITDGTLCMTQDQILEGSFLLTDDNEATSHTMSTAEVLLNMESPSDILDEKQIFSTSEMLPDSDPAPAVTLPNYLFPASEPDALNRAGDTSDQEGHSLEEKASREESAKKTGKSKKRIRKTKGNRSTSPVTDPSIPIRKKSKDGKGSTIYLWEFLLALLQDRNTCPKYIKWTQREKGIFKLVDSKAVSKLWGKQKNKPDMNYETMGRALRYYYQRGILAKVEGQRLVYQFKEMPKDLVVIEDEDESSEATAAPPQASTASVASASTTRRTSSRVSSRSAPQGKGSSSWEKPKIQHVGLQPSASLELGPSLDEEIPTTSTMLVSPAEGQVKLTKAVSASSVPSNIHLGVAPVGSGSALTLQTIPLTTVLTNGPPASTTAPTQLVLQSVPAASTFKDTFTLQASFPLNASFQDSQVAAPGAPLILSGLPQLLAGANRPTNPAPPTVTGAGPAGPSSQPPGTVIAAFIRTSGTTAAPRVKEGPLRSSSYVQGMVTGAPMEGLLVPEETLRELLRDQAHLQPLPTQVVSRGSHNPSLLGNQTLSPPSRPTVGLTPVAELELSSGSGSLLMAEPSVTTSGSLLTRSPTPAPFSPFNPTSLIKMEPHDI
Method in brief: as §1

ELK4 = target: T3, ELK4 (Homo sapiens, UniProt P28324-2 1-405); settings: protein: recombinant; tags: N-terminal GST; dsDNA, one strand shown
T3 sequence: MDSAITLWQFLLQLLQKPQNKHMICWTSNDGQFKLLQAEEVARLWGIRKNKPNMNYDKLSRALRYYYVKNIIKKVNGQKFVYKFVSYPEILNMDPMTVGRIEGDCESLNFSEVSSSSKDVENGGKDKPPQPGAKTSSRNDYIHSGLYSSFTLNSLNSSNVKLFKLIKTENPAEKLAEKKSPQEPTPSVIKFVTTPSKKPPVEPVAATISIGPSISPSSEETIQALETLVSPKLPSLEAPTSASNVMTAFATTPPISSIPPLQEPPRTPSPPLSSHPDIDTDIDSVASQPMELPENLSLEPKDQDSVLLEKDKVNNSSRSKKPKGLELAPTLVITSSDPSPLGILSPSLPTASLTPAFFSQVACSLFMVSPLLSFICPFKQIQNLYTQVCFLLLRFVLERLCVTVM
Method in brief: as §1

ETV2 = target: T4, ETV2 (Homo sapiens, UniProt O00321 1-342); settings: protein: recombinant; tags: N-terminal GST; dsDNA, one strand shown
T4 sequence: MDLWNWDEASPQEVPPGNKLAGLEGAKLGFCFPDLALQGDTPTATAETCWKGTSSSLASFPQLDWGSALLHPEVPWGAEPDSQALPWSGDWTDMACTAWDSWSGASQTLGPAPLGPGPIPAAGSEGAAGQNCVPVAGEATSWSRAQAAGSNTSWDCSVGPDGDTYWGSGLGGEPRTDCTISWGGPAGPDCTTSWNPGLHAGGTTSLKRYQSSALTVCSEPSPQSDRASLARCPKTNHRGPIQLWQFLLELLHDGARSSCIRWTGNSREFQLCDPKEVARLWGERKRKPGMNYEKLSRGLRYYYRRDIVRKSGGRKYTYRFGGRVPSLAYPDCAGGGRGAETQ
Method in brief: as §1

ELF3 = target: T5, ELF3 (Homo sapiens, UniProt P78545 1-371); settings: protein: recombinant; tags: N-terminal GST; dsDNA, one strand shown
T5 sequence: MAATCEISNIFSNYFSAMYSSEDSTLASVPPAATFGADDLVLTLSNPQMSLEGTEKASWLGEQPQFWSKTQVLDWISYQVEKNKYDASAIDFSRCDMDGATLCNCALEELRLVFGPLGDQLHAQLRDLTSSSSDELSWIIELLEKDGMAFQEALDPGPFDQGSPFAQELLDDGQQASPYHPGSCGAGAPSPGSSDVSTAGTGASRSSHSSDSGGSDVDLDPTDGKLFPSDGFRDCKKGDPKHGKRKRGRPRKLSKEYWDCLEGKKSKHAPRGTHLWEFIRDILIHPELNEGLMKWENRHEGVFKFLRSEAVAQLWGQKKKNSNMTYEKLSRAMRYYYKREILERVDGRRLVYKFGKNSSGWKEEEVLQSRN
Method in brief: as §1

CRX = CRX (Homo sapiens, UniProt O43186 1-299); settings: protein: recombinant; tags: N-terminal GST; dsDNA, one strand shown
Chain of CRX (O43186 whole entry): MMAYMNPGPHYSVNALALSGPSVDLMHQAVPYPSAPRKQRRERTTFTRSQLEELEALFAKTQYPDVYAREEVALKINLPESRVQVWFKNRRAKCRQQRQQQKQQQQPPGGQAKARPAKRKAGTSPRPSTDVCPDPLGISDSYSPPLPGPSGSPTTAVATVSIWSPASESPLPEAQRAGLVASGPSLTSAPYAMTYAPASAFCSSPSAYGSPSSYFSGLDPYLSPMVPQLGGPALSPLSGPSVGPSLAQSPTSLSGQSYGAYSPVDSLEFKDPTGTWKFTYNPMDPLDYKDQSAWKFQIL
Method in brief: as §1

ETV1 = ETV1 (Homo sapiens, UniProt P50549 1-477); settings: protein: recombinant; tags: N-terminal GST; dsDNA, one strand shown
Chain of ETV1 (P50549 whole entry): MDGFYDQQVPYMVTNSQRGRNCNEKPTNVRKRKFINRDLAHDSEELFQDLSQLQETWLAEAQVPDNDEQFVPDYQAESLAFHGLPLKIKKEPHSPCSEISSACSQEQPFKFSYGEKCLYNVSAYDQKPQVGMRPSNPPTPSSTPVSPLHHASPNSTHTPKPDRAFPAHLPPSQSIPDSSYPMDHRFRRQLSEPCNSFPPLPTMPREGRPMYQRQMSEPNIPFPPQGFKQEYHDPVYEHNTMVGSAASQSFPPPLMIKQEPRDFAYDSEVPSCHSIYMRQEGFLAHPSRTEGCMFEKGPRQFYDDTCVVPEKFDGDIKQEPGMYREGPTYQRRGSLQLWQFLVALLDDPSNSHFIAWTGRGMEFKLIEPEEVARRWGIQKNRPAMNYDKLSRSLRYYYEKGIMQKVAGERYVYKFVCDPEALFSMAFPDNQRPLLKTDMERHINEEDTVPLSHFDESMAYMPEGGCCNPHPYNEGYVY
Method in brief: as §1

ERF = target: T6, ERF (Homo sapiens, UniProt P50548 1-548); settings: protein: recombinant; tags: N-terminal GST; dsDNA, one strand shown
T6 sequence: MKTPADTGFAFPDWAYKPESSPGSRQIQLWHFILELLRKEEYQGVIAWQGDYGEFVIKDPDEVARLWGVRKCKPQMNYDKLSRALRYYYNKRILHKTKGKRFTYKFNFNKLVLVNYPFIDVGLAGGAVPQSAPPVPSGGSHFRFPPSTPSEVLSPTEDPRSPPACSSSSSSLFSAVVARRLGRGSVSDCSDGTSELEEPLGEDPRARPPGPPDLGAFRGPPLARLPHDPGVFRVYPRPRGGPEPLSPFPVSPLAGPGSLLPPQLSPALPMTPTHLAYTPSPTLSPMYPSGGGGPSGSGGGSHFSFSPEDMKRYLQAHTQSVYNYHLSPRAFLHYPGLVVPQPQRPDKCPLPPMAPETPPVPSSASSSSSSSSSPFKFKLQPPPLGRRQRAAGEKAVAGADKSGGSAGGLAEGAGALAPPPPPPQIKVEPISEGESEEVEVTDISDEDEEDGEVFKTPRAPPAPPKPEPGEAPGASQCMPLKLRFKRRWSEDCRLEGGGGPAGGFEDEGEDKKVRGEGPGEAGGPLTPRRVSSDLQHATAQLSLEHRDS
Method in brief: as §1

ETV3L = target: T7, ETV3L (Homo sapiens, UniProt Q6ZN32 1-361); settings: protein: recombinant; tags: N-terminal GST; dsDNA, one strand shown
T7 sequence: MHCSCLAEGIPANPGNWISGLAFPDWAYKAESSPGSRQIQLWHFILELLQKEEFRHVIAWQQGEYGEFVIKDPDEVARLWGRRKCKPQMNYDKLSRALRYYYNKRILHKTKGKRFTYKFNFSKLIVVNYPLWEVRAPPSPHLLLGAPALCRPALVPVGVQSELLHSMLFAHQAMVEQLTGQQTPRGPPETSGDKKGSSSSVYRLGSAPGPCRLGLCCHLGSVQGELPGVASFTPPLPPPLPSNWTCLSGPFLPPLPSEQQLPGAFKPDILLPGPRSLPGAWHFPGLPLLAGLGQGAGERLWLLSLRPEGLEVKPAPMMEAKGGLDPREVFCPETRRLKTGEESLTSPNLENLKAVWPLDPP
Method in brief: as §1

ETS2 = target: T8, ETS2 (Homo sapiens, UniProt P15036 1-469); settings: protein: recombinant; tags: N-terminal GST; dsDNA, one strand shown
T8 sequence: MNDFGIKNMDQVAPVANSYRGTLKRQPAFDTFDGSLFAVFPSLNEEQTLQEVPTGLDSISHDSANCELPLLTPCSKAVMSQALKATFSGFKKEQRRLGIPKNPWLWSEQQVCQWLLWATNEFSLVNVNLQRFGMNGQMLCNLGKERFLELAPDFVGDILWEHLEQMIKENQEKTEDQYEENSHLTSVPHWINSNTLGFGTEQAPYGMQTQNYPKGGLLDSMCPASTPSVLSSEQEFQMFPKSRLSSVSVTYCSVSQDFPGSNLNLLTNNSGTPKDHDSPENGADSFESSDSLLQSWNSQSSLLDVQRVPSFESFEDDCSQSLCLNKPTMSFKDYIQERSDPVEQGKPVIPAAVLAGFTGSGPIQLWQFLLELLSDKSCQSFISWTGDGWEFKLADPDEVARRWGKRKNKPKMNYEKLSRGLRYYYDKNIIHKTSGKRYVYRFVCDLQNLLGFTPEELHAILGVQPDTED
Method in brief: as §1

SPDEF = target: T9, SPDEF (Homo sapiens, UniProt O95238 1-335); settings: protein: recombinant; tags: N-terminal GST; dsDNA, one strand shown
T9 sequence: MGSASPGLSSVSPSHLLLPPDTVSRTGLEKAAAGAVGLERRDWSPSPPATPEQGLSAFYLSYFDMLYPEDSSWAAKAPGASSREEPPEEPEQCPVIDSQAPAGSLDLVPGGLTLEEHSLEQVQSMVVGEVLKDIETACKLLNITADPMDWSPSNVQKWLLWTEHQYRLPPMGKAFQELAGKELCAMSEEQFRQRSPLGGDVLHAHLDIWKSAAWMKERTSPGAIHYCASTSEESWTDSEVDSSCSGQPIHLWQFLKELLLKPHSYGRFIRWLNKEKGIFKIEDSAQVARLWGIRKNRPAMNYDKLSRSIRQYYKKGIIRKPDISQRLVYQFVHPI
Method in brief: as §1

ETV7 = target: T10, ETV7 (Homo sapiens, UniProt Q9Y603 1-341); settings: protein: recombinant; tags: N-terminal GST; dsDNA, one strand shown
T10 sequence: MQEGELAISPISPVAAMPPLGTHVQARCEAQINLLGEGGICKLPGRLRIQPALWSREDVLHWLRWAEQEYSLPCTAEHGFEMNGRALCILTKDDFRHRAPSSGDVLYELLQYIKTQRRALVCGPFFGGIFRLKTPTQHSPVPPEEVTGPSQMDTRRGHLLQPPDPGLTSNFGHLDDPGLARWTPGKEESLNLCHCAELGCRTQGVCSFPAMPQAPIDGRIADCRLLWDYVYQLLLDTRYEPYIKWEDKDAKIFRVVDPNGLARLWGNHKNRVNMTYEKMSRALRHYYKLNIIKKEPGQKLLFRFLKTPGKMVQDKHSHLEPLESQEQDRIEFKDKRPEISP
Method in brief: as §1

ELF5 = target: T11, ELF5 (Homo sapiens, UniProt Q9UKW6-2 1-255); settings: protein: recombinant; tags: N-terminal GST; dsDNA, one strand shown
T11 sequence: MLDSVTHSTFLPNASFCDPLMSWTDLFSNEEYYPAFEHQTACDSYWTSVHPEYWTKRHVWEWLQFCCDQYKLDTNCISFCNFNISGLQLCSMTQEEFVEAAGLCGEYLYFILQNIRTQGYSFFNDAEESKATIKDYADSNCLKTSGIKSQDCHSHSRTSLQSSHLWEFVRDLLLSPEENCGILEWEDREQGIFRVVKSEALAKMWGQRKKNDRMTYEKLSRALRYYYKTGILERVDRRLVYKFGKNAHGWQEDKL
Method in brief: as §1

ETV3 = target: T12, ETV3 (Homo sapiens, UniProt P41162-2 1-143); settings: protein: recombinant; tags: N-terminal GST; dsDNA, one strand shown
T12 sequence: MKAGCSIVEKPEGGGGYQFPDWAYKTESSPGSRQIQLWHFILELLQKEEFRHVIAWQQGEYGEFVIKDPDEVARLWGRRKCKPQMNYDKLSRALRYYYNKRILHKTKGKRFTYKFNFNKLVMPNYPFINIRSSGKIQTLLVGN
Method in brief: as §1

ETV6 = ETV6 (Homo sapiens, UniProt P41212 1-452); settings: protein: recombinant; tags: N-terminal GST; dsDNA, one strand shown
Chain of ETV6 (P41212 whole entry): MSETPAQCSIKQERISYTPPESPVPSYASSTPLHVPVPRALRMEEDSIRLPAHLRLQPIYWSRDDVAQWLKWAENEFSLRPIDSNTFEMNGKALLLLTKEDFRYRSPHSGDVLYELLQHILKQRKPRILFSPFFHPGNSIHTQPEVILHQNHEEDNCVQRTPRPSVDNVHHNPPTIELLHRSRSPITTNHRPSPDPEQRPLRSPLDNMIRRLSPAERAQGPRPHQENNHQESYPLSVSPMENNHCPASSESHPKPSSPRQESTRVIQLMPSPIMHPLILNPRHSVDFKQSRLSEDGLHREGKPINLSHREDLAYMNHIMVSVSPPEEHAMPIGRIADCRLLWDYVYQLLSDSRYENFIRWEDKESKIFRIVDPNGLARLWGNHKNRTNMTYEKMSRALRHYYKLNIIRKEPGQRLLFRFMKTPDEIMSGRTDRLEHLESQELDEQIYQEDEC
Method in brief: as §1

CTGCCT was tested, and the binding signal (FEV) was 1.2 fold enrichment (6-mer frequency, TF over GST control), the binding signal (ETV5) was 1.18 fold enrichment (6-mer frequency, TF over GST control) and the binding signal (HSF1) was 1.13 fold enrichment (6-mer frequency, TF over GST control). The binding signal (SPIC) was 1.07 fold enrichment (6-mer frequency, TF over GST control), the binding signal (ELF4) was 1.21 fold enrichment (6-mer frequency, TF over GST control) and the binding signal (ELK4) was 1.14 fold enrichment (6-mer frequency, TF over GST control). For the same sequence, the binding signal (ETV2) was 1.15 fold enrichment (6-mer frequency, TF over GST control), the binding signal (ELF3) was 1.17 fold enrichment (6-mer frequency, TF over GST control) and the binding signal (CRX) was 1.11 fold enrichment (6-mer frequency, TF over GST control). The binding signal (ETV1) was 1.24 fold enrichment (6-mer frequency, TF over GST control), the binding signal (ERF) was 1.23 fold enrichment (6-mer frequency, TF over GST control) and the binding signal (ETV3L) was 1.26 fold enrichment (6-mer frequency, TF over GST control). For the same sequence, the binding signal (ETS2) was 1.16 fold enrichment (6-mer frequency, TF over GST control), the binding signal (SPDEF) was 1.31 fold enrichment (6-mer frequency, TF over GST control) and the binding signal (ETV7) was 1.36 fold enrichment (6-mer frequency, TF over GST control). The binding signal (ELF5) was 1.29 fold enrichment (6-mer frequency, TF over GST control), the binding signal (ETV3) was 1.23 fold enrichment (6-mer frequency, TF over GST control) and the binding signal (ETV6) was 1.31 fold enrichment (6-mer frequency, TF over GST control).
